Test [1] has as its target bovine Estrogen Receptor (ER), ESR1 (gene 407238) (UniProt P49884). Briefly: NVS_NR_bER: NovaScreen (NVS) Nuclear Receptor Binding Assay for bovine Estrogen Receptor (ER) (AID 2283345).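 Also: actives lower the bound radioligand count which means they displace the ER ligand.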 Put shortly: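 Bovine uterine membranes; tritiated or iodinated radioligand; competitive displacement; 18 h; scintillation read; DMSO negative control; 25 uM duplicates, then concentration series for actives.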

Test [2] deals with chimpanzee Androgen Receptor (AR), AR (gene 747460) (UniProt O97775). The test can be described thus: NVS_NR_cAR: NovaScreen (NVS) Nuclear Receptor Binding Assay for chimpanzee Androgen Receptor (AR) (AID 2283346). The method in brief: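 Cell-free radioligand displacement using receptor protein extracted from Sf9/Sf21 cells; bound radioligand measured by scintillation counting 72 hours after chemical dosing. Loss of signal versus DMSO baseline indicates binding; primary screen single-concentration in duplicate at 25 uM, actives followed in concentration series.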
Sequence of chimpanzee Androgen Receptor (AR), AR (gene 747460) (O97775 whole entry, looked up): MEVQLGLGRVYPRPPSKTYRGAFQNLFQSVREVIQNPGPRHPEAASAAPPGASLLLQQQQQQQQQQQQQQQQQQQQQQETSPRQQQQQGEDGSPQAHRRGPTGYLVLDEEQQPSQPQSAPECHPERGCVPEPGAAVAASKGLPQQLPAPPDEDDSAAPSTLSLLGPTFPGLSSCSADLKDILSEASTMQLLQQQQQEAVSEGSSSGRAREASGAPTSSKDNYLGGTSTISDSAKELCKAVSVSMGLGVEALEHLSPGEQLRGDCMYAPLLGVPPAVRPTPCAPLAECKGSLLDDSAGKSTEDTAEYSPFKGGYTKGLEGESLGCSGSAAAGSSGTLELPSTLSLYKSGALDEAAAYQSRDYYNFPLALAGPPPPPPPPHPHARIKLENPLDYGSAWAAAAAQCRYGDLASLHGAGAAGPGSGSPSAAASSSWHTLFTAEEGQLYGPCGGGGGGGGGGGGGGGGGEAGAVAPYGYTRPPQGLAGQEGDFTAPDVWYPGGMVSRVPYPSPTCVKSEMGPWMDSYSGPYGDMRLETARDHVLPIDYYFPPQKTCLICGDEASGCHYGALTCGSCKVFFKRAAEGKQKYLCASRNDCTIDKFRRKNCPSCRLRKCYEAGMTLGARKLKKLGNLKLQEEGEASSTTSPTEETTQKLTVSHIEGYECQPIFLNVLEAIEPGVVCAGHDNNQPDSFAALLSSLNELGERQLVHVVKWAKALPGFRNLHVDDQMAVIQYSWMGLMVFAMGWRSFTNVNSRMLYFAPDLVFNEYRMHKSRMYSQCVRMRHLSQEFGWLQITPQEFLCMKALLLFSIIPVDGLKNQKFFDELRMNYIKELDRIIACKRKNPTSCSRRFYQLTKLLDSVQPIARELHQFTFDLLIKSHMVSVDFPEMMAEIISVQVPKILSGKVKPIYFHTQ

The target of test [3] is Estrogen receptor (Homo sapiens) (UniProt P03372). The test can be described thus: NVS_NR_hER: NovaScreen (NVS) Nuclear Receptor Binding Assay for human Estrogen Receptor (ER) (AID 2283348). Put shortly:
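Cell-free radioligand binding with protein extracted from MCF7 cells; scintillation counting 18 hours after dosing. Loss of signal versus DMSO baseline read as displacement; primary single-concentration screen at 25 uM in duplicate, actives retested in concentration series.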

The target is the same in test [4]. Briefly: OT_ER_ERaERa_1440: Odyssey Thera (OT) 24-hour HEK293T Protein-Complementation Assay for Estrogen Receptor-alpha/-alpha Homodimer (AID 2283349).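 Also: hits raise fluorescence above DMSO for agonists and antagonists alike.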 Put shortly: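 Readout is the rise in mean fluorescence from reporter fragment complementation when ERα LBD (aa 310-547) units dimerize in HEK293T cells. Measured 24 h after dosing and analysed as increase over DMSO control.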

Test [5] has the same target. Briefly: OT_ER_ERaERa_0480: Odyssey Thera (OT) 8-hour HEK293T Protein-Complementation Assay for Estrogen Receptor-alpha/-alpha Homodimer (AID 2283351).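 Also: rise in fluorescence from reassembled reporter fragments on ERα LBD homodimer in nucleus or whole cell.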 The method in brief: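 The readout is complementation of fragments fused to the human ER alpha ligand-binding domain (aa 310-547), stably expressed in HEK293T cells. After 8 h of exposure, the increase in nuclear/cytoplasmic fluorescence was measured by laser scanning cytometry and fitted relative to DMSO.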

Inconclusive results are not listed. Some compounds were tested as several samples or in several runs, with calls that do not always agree. Activity calls are given as the source filed them. The calls were made as follows: active = hit-call score of the fitted dose curve at least 0.9, where 1 is the maximum; inconclusive = response in the unintended direction; inactive = score below 0.9.

Sequence of Estrogen receptor (Homo sapiens) (P03372 whole entry, looked up): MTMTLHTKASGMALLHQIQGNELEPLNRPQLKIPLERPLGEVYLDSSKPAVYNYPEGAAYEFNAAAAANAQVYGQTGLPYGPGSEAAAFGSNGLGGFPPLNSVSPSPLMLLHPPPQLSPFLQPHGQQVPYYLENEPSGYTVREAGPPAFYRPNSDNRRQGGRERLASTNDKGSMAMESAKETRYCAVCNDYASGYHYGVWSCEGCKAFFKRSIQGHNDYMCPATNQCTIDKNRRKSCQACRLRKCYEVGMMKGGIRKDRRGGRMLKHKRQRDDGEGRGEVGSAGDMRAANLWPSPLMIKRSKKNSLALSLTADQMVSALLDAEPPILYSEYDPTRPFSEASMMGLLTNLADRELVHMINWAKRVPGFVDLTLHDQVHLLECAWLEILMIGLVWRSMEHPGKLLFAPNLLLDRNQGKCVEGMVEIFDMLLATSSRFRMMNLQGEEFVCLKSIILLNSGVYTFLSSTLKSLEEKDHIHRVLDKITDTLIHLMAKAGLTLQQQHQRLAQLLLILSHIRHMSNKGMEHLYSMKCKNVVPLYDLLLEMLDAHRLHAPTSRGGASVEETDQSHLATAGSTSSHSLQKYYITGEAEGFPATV
Sequence of bovine Estrogen Receptor (ER), ESR1 (gene 407238) (P49884 whole entry, looked up): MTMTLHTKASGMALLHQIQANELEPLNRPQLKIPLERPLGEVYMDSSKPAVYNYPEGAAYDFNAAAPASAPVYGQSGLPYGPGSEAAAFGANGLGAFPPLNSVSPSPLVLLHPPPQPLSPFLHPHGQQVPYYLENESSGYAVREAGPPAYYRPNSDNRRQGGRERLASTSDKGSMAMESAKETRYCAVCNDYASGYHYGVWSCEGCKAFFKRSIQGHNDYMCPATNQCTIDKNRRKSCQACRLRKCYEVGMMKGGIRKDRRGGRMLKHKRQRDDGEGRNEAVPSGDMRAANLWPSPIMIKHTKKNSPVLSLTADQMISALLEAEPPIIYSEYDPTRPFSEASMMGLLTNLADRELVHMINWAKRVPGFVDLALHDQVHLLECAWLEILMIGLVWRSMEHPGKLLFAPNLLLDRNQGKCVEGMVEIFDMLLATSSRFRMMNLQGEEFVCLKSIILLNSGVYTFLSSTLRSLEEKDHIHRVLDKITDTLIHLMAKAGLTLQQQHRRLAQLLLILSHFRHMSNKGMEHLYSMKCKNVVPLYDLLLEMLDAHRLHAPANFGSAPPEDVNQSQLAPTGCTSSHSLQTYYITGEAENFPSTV

In the case of `Oc1ccc(Cl)cc1Cc1cc(Cl)ccc1O`, the compound was called inactive in test [1] and in test [5]. Further, the AC50 – broadly, the midpoint of the concentration-response curve, whichever way the signal moves – was 16.2 µM (active) in test [2], 25 µM (active) in test [3] and 11.9 µM (active) in test [4].
Regarding `Cc1cc(O)c(Cl)c(C)c1Cl`, in test [1], the result was inactive.
For the compound `O=C1Nc2ccccc2C1(c1ccc(O)cc1)c1ccc(O)cc1`, the compound was called inactive in test [1] and in test [3].
Consider `S=C(NC1CCCCC1)NC1CCCCC1`, for which the outcome in test [1] and in test [3] was inactive.
In the case of `CC(=O)c1ccc2c(c1)CCCC2`, the AC50 in test [1] is 5.86 µM (active).
Turning to `O=C(OCC1CCC2OC2C1)C1CCC2OC2C1` (stereo not drawn), the compound was called inactive in test [1] and in test [4]. Moreover, the AC50 in test [5] is 12.1 µM (active).
For the compound `[Cl][In]([Cl])[Cl]`, the compound was called inactive in test [1]. Besides, in test [3], the AC50 was 25 µM (active) and the result was inactive.
On to `Cc1cccc(N)n1`, for which the compound was classed as inactive in test [1] and in test [3].
With `CCCOC(=O)CCCCC(=O)OCCC`, in test [2], the outcome was inactive.
As for `COc1ccc(C(Cl)=C(c2ccc(OC)cc2)c2ccc(OC)cc2)cc1`, in test [1], the outcome was inactive. In test [3], the AC50 was 7.49 µM (active).
Regarding `O=C1CCCCCN1SSN1CCCCCC1=O`, the result in test [1] was inactive.

The record behind these values is PubChem BioAssay (EPA / NIEHS).
